From PubChem
ssDAF-12 act = S. stercoralis DAF-12 activation, primary screen; HEK293 ssDAF-12/GRIP1 lit1-tk-luc reporter, luminescence; % of 3 µM dafachronic acid response; activation, % at 6.8 µM; 370,000 compounds, 1% hits; AID 652126;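 active means activation above the mean over all tested compounds plus 3 SD, cut at about 0.9% in these data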
DAX1 inh-1 = inhibits human nuclear receptor DAX1. HEK293 Gal4-DAX1 luciferase reporter, luminescence. inhibition, % at 6.75 µM. 340,000 compounds, 0.99% hits;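 active means inhibition above the mean over all tested compounds plus 3 SD, cut at about 4.2% in these data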;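 further: inhibition shows as a rise in luminescence from relieved DAX1 repression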
Target sequence (P51843 207-470 limits assumed): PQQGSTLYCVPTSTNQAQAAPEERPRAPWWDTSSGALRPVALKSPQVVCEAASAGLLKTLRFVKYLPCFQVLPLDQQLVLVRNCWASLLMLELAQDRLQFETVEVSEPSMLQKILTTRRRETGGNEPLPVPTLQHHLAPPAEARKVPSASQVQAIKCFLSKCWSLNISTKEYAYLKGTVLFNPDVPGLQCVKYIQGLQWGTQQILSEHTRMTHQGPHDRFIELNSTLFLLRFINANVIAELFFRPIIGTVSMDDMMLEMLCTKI
hcDAF12 agonist = H. contortus DAF-12 activation, primary screen. activation, % at 6.8 µM. HEK293 hcDAF-12 lit1-tk-luc reporter, luminescence; 0% DMSO, 100% Δ7-dafachronic acid. 370,000 compounds, 1.4% hits;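 active means activation above the mean of all tested compounds plus 3 SD, cut at about 5.5% in these data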
DAX1 inh-2 = inhibitors of DAX1 repression of SF-1 activated StAR promoter | 370,000 compounds, 1.1% hits | inhibition, % at 6.8 µM | HEK293T StAR-luciferase reporter, SF-1/DAX-1 repression relief | AID 652010;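 active means inhibition above the mean over all tested compounds plus 3 SD, cut at about 3.6% in these data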;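 further: higher inhibition means more luminescence from relief of DAX-1 repression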
hgDAF12 agonist = activates the H. glycines DAF-12 receptor ligand-binding domain; HEK293 GAL4-hgDAF12 UAS-luciferase reporter, agonist luminescence; normalized to butyrate control; activation, % at 6.8 µM; 370,000 compounds, 1.8% hits; AID 687014;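 active means activation above a cutoff set at the mean of all screened compounds plus 3 SD, cut at about 10% in these data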
LXRb hcDAF ctr = LXR-beta agonism as hcDAF-12 counter-screen | shares compounds with hcDAF12 agonist | HEK293 Gal4-LXR tk-luc reporter, luminescence, 24 h; normalized: DMSO 0%, positive control 100% | activation, % at 6.8 µM | 3,400 tested, under 10 active | AID 743027;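 active means mean percent activation of the reporter above a cutoff set as the average over tested compounds plus their standard deviation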
Target sequence (P55055 whole entry, looked up, the tested form may be a part): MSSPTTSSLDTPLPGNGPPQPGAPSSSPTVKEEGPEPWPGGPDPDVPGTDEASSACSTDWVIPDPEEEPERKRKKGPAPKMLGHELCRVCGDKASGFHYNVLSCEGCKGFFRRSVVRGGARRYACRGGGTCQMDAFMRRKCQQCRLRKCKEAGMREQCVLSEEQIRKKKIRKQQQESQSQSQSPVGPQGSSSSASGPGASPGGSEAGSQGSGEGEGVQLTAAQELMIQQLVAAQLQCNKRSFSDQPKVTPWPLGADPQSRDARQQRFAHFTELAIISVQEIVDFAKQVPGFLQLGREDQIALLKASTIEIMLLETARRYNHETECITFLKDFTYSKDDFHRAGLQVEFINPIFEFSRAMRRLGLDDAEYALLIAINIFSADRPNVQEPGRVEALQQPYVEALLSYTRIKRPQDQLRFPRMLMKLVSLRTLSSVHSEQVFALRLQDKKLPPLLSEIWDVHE
hcDAF12 ag = confirmation of H. contortus DAF-12 agonists; shares compounds with hcDAF12 agonist; HEK293 hcDAF-12 lit1-tk-luc reporter, luminescence; % of Δ7-dafachronic acid response; activation, % at 6.8 µM; 3,400 compounds, 61% hits; AID 743032;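 active means mean activation across triplicate tests above the threshold derived from the earlier primary screen, cut at about 5.5% in these data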
Large screens that a line does not name were inactive (follow-up assays come after a bar, where shown). Compounds with a hit are over-represented: about 4.1% of the library has one in this group of screens.

CC1(C(=O)NS(=O)(=O)c2cccs2)CCN1C(=O)CC1CCCC1 (stereo unspecified)	none (no result: DAX1 inh-1)
CCCCOc1ccc(C(=O)NC2CCCCN(CCC)C2=O)cc1 (stereo unspecified)	none (no result: DAX1 inh-1)
CCC[C@H]1[C@@H](OC(=O)N2CCOCC2)CC[C@@]23CCCN2C(=O)CCC[C@@H]13	none (no result: DAX1 inh-1, DAX1 inh-2)
O=C1Cc2ccccc2C(=O)N1CCc1ccccc1	DAX1 inh-1 4.7, hcDAF12 agonist 6.9 | LXRb hcDAF ctr inactive | hcDAF12 ag inactive
CC1(C)CCN2CCC(C)(C)c3c(O)ccc1c32	none
Cn1c(=O)c(-c2cc(Br)ccc2N)nc2ccccc21	ssDAF-12 act 1.2, hcDAF12 agonist 10.9 | LXRb hcDAF ctr inactive | hcDAF12 ag 12.5
CC(C)CNC(=O)C1(C)CCCN1C(=O)C(C)(C)Oc1ccc(Cl)cc1 (stereo unspecified)	none (no result: DAX1 inh-1)
COc1ccccc1-c1cnc(C(O)c2ccc(F)c(F)c2)[nH]1 (stereo unspecified)	none (no result: DAX1 inh-1)
Cc1c(C(=O)Nc2ccccn2)oc2c(Cl)cccc12	ssDAF-12 act 2.0, hcDAF12 agonist 8.8 | LXRb hcDAF ctr inactive | hcDAF12 ag 6.5
Cc1ccc(C(=O)NC(=S)c2c(C)cc3ccccn23)cc1	ssDAF-12 act 4.1, hcDAF12 agonist 7.5, hgDAF12 agonist 11.8 | LXRb hcDAF ctr inactive | hcDAF12 ag 8.5
C/C(=N\Nc1nc2ccccc2[nH]1)c1ccc(C)o1	ssDAF-12 act 2.2, hcDAF12 agonist 7.5 | LXRb hcDAF ctr inactive | hcDAF12 ag 8.6
CN(C)c1ccc(/C=N/Nc2nncc3ccccc23)cc1	ssDAF-12 act 1.4, hcDAF12 agonist 8.0, hgDAF12 agonist 14.4 | LXRb hcDAF ctr inactive | hcDAF12 ag 11.3
Cc1ccccc1NC(=O)CSc1nnc(-c2cc(-c3ccccc3)n[nH]2)n1N	none (no result: DAX1 inh-1)
O=C(OCC(=O)c1c[nH]c2ccccc12)C1=COCCO1	ssDAF-12 act 1.0, hcDAF12 agonist 7.2 | LXRb hcDAF ctr inactive | hcDAF12 ag 9.9
OC[C@@H]1CN(CCN2CCOCC2)C[C@H](n2cnc3c(N4CCOCC4)ncnc32)O1	none (no result: DAX1 inh-1)
O=C(COC(=O)c1cc([N+](=O)[O-])ccc1Cl)NC1CCCC1	hcDAF12 agonist 10.2 | LXRb hcDAF ctr inactive | hcDAF12 ag inactive
COc1ccc(/C(N)=N/OC(=O)c2ccc(Br)o2)cc1	hcDAF12 agonist 8.4 | LXRb hcDAF ctr inactive | hcDAF12 ag inactive
CCOc1cc(C=NN2CCCCCC2)ccc1O	none
Cc1ccccc1C(=O)N(C)[C@H]1C[C@H]2c3[nH]c4c(-c5ccc6c(c5)OCO6)cccc4c3CCN2C(=O)[C@H]1[C@H](C)O	none (no result: DAX1 inh-1)
CCn1c(C)c(/C=N/Nc2nc3ccccc3s2)c2ccccc21	hcDAF12 agonist 11.6, hgDAF12 agonist 10.8 | LXRb hcDAF ctr inactive | hcDAF12 ag inactive
Cc1oc(-c2ccc(-c3ccccc3)cc2)nc1CN(CCO)C(C)C	ssDAF-12 act 1.6, hcDAF12 agonist 7.2, hgDAF12 agonist 14.2 | LXRb hcDAF ctr inactive | hcDAF12 ag 16.9
Cc1ccc(S(=O)(=O)CCC(=O)N2CCc3ccccc32)cc1	hcDAF12 agonist 6.8 | LXRb hcDAF ctr inactive | hcDAF12 ag inactive
COc1ccc(-n2c(SCC(=O)NCC3CCCO3)nc3c([nH]c4ccccc43)c2=O)cc1OC (stereo unspecified)	hcDAF12 agonist 8.1, hgDAF12 agonist 10 | LXRb hcDAF ctr inactive | hcDAF12 ag inactive
COc1ccc(-c2cc(C(=O)Nc3ccc4c(c3)OCO4)no2)cc1	none
Clc1nnc(N/N=C/c2ccccc2)c2ccccc12	ssDAF-12 act 1.2, hcDAF12 agonist 7.3 | LXRb hcDAF ctr inactive | hcDAF12 ag 10.7
Cc1cc2nc(N3CCN(C(=O)c4ccco4)CC3)sc2cc1C	none
Cc1cccc2cn[nH]c12	none
CSC1=Nc2ccccc2N=C(N2CCCC2)C1	none (no result: DAX1 inh-1)
c1ccc2c(c1)ncc1cccn12	ssDAF-12 act 1.5, hcDAF12 agonist 6.7 | LXRb hcDAF ctr inactive | hcDAF12 ag inactive
COC(=O)N1C[C@H](OCCCOCc2ccccc2)[C@H]2C[C@@H]1c1ccccc1O2	none (no result: DAX1 inh-1)
O=C(N/N=C/c1c[nH]c2ccccc12)C1CC1c1ccccc1 (stereo unspecified)	hcDAF12 agonist 9.2 | LXRb hcDAF ctr inactive | hcDAF12 ag inactive
O=C(CCn1nnc2ccccc21)N1CCN(c2ccccc2F)CC1	hcDAF12 agonist 8.8, hgDAF12 agonist 11 (no result: DAX1 inh-1) | LXRb hcDAF ctr inactive | hcDAF12 ag inactive
O=[N+]([O-])c1ccc(Cc2nnc(-c3ccc(F)cc3)o2)cc1	none
O=[N+]([O-])c1ccccc1N/N=C/c1c[nH]c2ccccc12	ssDAF-12 act 2.5, hcDAF12 agonist 11, hgDAF12 agonist 21 | LXRb hcDAF ctr inactive | hcDAF12 ag 17
c1ccc2[nH]c(-c3cnco3)cc2c1	hcDAF12 agonist 6.7 | LXRb hcDAF ctr inactive | hcDAF12 ag 7.3
Cc1csc(NC(=O)c2ccc(OCC3CCCO3)cc2)n1 (stereo unspecified)	hcDAF12 agonist 6.7, DAX1 inh-2 4.3, hgDAF12 agonist 13 | LXRb hcDAF ctr inactive | hcDAF12 ag inactive
Cc1ccc(-c2noc(Cn3nc(C(=O)O)c4ccccc4c3=O)n2)cc1	none
CCC(=O)NNc1ncnc2ccccc12	hcDAF12 agonist 6.9 | LXRb hcDAF ctr inactive | hcDAF12 ag inactive
COC(=O)c1cc(-c2ccc(C)cc2)n[nH]1	none
COc1cccc(CNC(=O)[C@H]2CCCN2C(=O)[C@H]2CCCN2C(=O)OC(C)(C)C)c1	none (no result: DAX1 inh-1)
COc1ccccc1NC(=O)/C=C\C(=O)O	hcDAF12 agonist 7.3 | LXRb hcDAF ctr inactive | hcDAF12 ag inactive
CCOC(=O)C/C(=N\Nc1ncnc2ccccc12)c1ccccc1	hcDAF12 agonist 11 | LXRb hcDAF ctr inactive | hcDAF12 ag inactive
O=C(Cc1ccccc1[N+](=O)[O-])N1CCOCC1	none
CCC1(c2ccc(F)cc2)NC(=O)N(CC(=O)N2CCN(S(=O)(=O)c3ccc(C)cc3C)CC2)C1=O (stereo unspecified)	none
O=C(NC1CCCCCC1)c1ccc(OCC2CCCO2)cc1 (stereo unspecified)	hcDAF12 agonist 9.8 | LXRb hcDAF ctr inactive | hcDAF12 ag inactive
O=C(Nc1ccsc1C(=O)O)c1ccc(Cl)cc1	ssDAF-12 act 3.0, hcDAF12 agonist 9.1 | LXRb hcDAF ctr inactive | hcDAF12 ag 12
N#Cc1ccc(Cn2ccc3ccc(-c4ccc5ccn(C(=O)C6CCC6)c5c4)cc32)cc1	none (no result: DAX1 inh-1)
Cc1ccc(C=Nc2cc([N+](=O)[O-])ccc2C)s1	hcDAF12 agonist 6.9 | LXRb hcDAF ctr inactive | hcDAF12 ag inactive
CCOc1ccc(-c2cn(-c3ccc(OC)cc3)c(SC)n2)cc1	hcDAF12 agonist 7.0, hgDAF12 agonist 11 | LXRb hcDAF ctr inactive | hcDAF12 ag inactive
Brc1ccc(-c2nc(N/N=C/c3cccnc3)c3ccccc3n2)cc1	ssDAF-12 act 1.6, hcDAF12 agonist 11, hgDAF12 agonist 13 | LXRb hcDAF ctr inactive | hcDAF12 ag 14
